Source: PubChem BioAssay
A number with no mark means an inactive call.

Assay: E. coli acrAB mutant growth effects, primary screen, E. coli filamentation inducers, strain DRC39, OD650, 48 h (AID 1179);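 also: screen aims at cell division blockers that make cells filament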
Conditions: E. coli DRC39 delta-acrAB growth, higher = more signal, called active from +8 up or from −8 down
With `CN(C)c1ccc(C(O)C2C=CC3C(=O)NC(=O)C3N2Nc2ccccn2)cc1` (centres undefined) the z-score was 0.0674. With `CCCCN1CC=CC23O[C@@H]4/C=C\CCCOC(=O)C4[C@H]2C(=O)N(CCO)[C@@H]3C1=O` (some centres undefined) the z-score was -0.389. For `COc1ccc([Si](C)(C)[C@@H]2[C@@H](CCO)O[C@]3(C(=O)N(Cc4ccccc4)c4ccc(N5C(=O)c6cccc7cccc5c67)cc43)[C@H]2C)cc1`, the z-score was 1.45. Work on `Oc1ccc2cc[n+](Cc3cc4c(cc3Br)OCO4)cc2c1` yielded a z-score of 0.161. Work on `CCCNC(=O)[C@@H]1c2ccccc2C(=O)N(Cc2ccc(OC(F)(F)F)cc2)[C@H]1c1ccc(CO)cc1` yielded a z-score of 1.34. With `COCCOC(=O)N1C(=O)[C@@]2(c3cc(C#CC4=CCCCC4)ccc31)[C@H](c1ccccc1OCCO)N1[C@H](c3ccccc3)[C@H](c3ccccc3)OC(=O)[C@H]1[C@@H]2C(=O)NC[C@H](O)c1ccccc1` the z-score was -0.255. For `O=C1N(CCS(=O)(=O)c2ccccc2)c2ccccc2[C@H]2OC(c3ccc(OCCCO)cc3)=N[C@@]12Cc1ccccc1`, the z-score was 1.13. Compound `[N-]=[N+]=Nc1ccccc1C[C@]1(C(=O)NCCN2CCOCC2)COC(c2ccc(OCCCO)cc2)=N1` has a z-score of 0.361. With `C=CC[C@@]1(C(=O)NCCCOC)N=C(c2ccc(OCCCO)cc2)O[C@@H]1c1ccccc1N=[N+]=[N-]` the z-score was 1.43. `COC(=O)C1=CC(CCCO)=CC(c2ccc(CN3CCCC3)cc2)N(Cc2cccc(OC(F)(F)F)c2)C=C1C(=O)OC` (centres undefined) showed a z-score of 0.701. Work on `CCCC=C(CCC)[C@@H](NC(=O)c1cccs1)c1ccc(C(=O)OC)cc1` yielded a z-score of -0.814. Work on `CC1=C2[C@@H](CCc3ccccc3)OB(O)C[C@@H]2[C@@H]2C(=O)N(C)C(=O)[C@@H]2C1` yielded a z-score of 0.561. Work on `COCCOC(=O)N1C(=O)[C@@]2(c3cc(C#CC4(O)CCCCCC4)ccc31)[C@H](c1ccc(O)cc1)N1[C@H](c3ccccc3)[C@H](c3ccccc3)OC(=O)[C@H]1[C@@H]2C(=O)N1CCN(c2ncccn2)CC1` yielded a z-score of 0.0188. Compound `COC(=O)[C@@]1(Cc2ccc(F)cc2)[C@H]2c3cc(C(=O)N(C)C)n(Cc4ccc(OC(F)(F)F)cc4)c3C[C@H]2CN1C(=O)c1ccccc1` has a z-score of -0.499. With `C=CCNC(=O)[C@H]1[C@@H]2C(=O)O[C@@H](c3ccccc3)[C@@H](c3ccccc3)N2[C@@H](c2ccccc2OCCO)[C@]12C(=O)N(C(=O)OCCOC)c1ccc(C#CC3(O)CCCCCC3)cc12` the z-score was 0.975. `C=C(COC)/C(=C/C[C@H](OC(=O)c1ccncc1)c1ccccc1OCCO)c1cc(C(=O)OC)ccc1OC` gave a z-score of -1.21. In the case of `CC(C)c1ccc(NN2C(C(O)c3ccc(C#N)cc3)C=CC3C(=O)N(c4ccccc4)C(=O)C32)cc1` (centres undefined), the z-score is reported as -0.926. `CC(C)NC(=O)[C@@]1(c2ccc([N+](=O)[O-])cc2)CC(=O)N(C2CCCCC2)[C@@H]1c1ccc(CO)cc1` showed a z-score of 1.29. Work on `CCOC(=O)C[C@H]1[C@H](OC(=O)Cc2ccc3c(c2)OCO3)[C@@H](NC(=O)c2ccc3ccccc3n2)c2cc(OCCCO)ccc2N1C(=O)c1ccccc1` yielded a z-score of 0.208. Work on `O=c1cccc(-c2ccc([N+](=O)[O-])cc2)o1` yielded a z-score of 1.34. With `CC(C)N1C(=O)C[C@@](C(=O)O)(c2ccc([N+](=O)[O-])cc2)[C@H]1c1ccc(CO)cc1` the z-score was 0.684. Work on `CCCCCCCCCC(O)C1C=CC2C(=O)N(c3ccccc3)C(=O)C2N1Nc1cc(OC)c(OC)c(OC)c1` (centres undefined) yielded a z-score of -1.75. Compound `COC(=O)[C@@]1(Cc2ccc(OC)cc2)[C@H]2c3cc(C(=O)N(C)C)n(Cc4ccc(C)o4)c3C[C@H]2CN1C(=O)c1ccccc1` has a z-score of -0.0131. For `[N-]=[N+]=Nc1ccccc1C[C@]1(C(=O)NCC(O)CO)COC(c2ccc(OCCCO)cc2)=N1` (some centres undefined), the z-score was -0.155.
